Source: PubChem BioAssay (Johns Hopkins Ion Channel Center)
Rows were chosen to be rich in hits. Some 1.6% of all compounds tested hit in one or more screens of this group.
KCNQ2 inh: rat KCNQ2 potassium channel inhibitors, primary screen, cell-based, CHO-K1, FluxOR thallium flux, B-score; 20 min; hits give low values; B-score at 10 µM; 310,000 tested, 1.1% active; Potassium voltage-gated channel subfamily KQT member 2 (Rattus norvegicus), O88943;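 active = fluorescence ratio B-score at most minus 3 library SDs, with starting brightness B-score within 2 library SDs, cut at about -5.5 in these data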
KCNQ2 pot: potentiators of rat KCNQ2 potassium channel; CHO-K1 KCNQ2, FluxOR thallium flux fluorescence; hits give high values; Potassium voltage-gated channel subfamily KQT member 2 (Rattus norvegicus), O88943; 310,000 tested, 0.54% active; B-score at 10 µM; AID 2239, 2010;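 active = fluorescence ratio B-score at least 3 SD of library B-scores, with initial fluorescence B-score within 3 of them, cut at about 5.3 in these data; same plate scores as AID 2156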;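 also: B-score of peak minus minimum over baseline fluorescence ratio after K+ and Tl+ stimulus; positive B-score means potentiation of KCNQ2 with more thallium influx and brighter signal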
Kir21 conf inh: mouse Kir2.1 channel blockers, retest, confirmation, cell-based, FluxOR thallium flux, duplicate; Kir2.1-expressing cells, FluxOR thallium flux fluorescence; hits give low values; 2,300 tested, 41% active; Tl flux remaining, % of negative control (hits give low values), % at 10 µM; shares compounds with KCNQ2 pot;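 active = Primary-screen hit whose thallium flux fell at least 3 control SD below untreated wells in both duplicates, with normal baseline fluorescence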
HEK293 Tl flux: counter-screen for Kir2.1 inhibitors: effect in parental HEK293 cells. shares compounds with KCNQ2 pot. FluxOR thallium flux fluorescence; 0% = unstimulated blank wells. FluxOR signal as % of negative control (100 = no effect), % at 10 µM. 2,300 tested, 19% active;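 active = dye signal at least 3 control SD above or below untreated wells in both duplicates, raw fluorescence within 3, either direction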;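 also: percent is based on the flux ratio of peak minus minimum fluorescence over baseline F0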
CHO-K1 ctr: nonspecific thallium flux increase in parental CHO-K1, confirmation, counter-screen for KCNQ2 potentiator project, cell-based, FluxOR thallium flux, duplicate. shares compounds with KCNQ2 pot. parental CHO-K1 cells, FluxOR thallium flux fluorescence; zero = vehicle mean+3SD, 100% = vehicle-minus-blank window. activity increase over 3SD of controls, % at 10 µM. 1,200 tested, 43% active;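 active = signal rise of at least 3 SD above the untreated control mean, in both duplicate wells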;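 also: counter screen of KCNQ2 potentiator hits so any rise reflects channel-independent effects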
KCNQ1 sel pot: human KCNQ1 channel potentiation off-target, confirmation, selectivity assay for KCNQ2 potentiator project, cell-based, CHO, FluxOR thallium flux; CHO KCNQ1 stable, FluxOR thallium flux fluorescence; beyond 3SD, as % of vehicle-control signal; activation over 3SD threshold, % at 10 µM; shares compounds with KCNQ2 pot; 1,200 tested, 28% active;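 active = fluorescence ratio rise of at least 3 SD of vehicle wells above their mean, in both replicate wells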
KCNQ2 pot conf: rat KCNQ2 channel potentiators, confirmation, cell-based, CHO, FluxOR thallium flux, duplicate; shares compounds with KCNQ2 pot; CHO-KCNQ2 cells, FluxOR thallium flux fluorescence; potentiation, less the hit threshold, % at 10 µM; 1,200 tested, 68% active;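 active = fluorescence ratio rising 3 SD or more over the vehicle control mean in both replicates, plus primary screen hit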;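 also: peak minus minimum thallium fluorescence divided by baseline after K/Tl stimulus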
Kir2-1 sel: mouse Kir2.1 channel activation off-target, confirmation, selectivity assay for KCNQ2 potentiator project, cell-based, HEK293, FluxOR thallium flux. shares compounds with KCNQ2 pot. AID 2345, 2010. activity over 3SD threshold, % at 10 µM. HEK293 Kir2.1, FluxOR thallium flux fluorescence. 1,200 tested, 2% active;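 active = fluorescence ratio rise of at least 3 SD above the vehicle-control mean, seen in both replicates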
KCNQ2 W236L pot: potentiators of retigabine-insensitive KCNQ2 W236L, mechanism study for KCNQ2 potentiator project, cell-based, rat KCNQ2 W236L, CHO, automated patch clamp; shares compounds with KCNQ2 pot; automated patch clamp current; current increase over 3SD of negative controls (%), hits give high values, % at 25 µM; 940 tested, 10% active; AID 2558, 2010;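 active = current increase at least 3 SD of the untreated controls above them in both duplicate recordings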
Target sequence (O88943 whole entry W236L, looked up): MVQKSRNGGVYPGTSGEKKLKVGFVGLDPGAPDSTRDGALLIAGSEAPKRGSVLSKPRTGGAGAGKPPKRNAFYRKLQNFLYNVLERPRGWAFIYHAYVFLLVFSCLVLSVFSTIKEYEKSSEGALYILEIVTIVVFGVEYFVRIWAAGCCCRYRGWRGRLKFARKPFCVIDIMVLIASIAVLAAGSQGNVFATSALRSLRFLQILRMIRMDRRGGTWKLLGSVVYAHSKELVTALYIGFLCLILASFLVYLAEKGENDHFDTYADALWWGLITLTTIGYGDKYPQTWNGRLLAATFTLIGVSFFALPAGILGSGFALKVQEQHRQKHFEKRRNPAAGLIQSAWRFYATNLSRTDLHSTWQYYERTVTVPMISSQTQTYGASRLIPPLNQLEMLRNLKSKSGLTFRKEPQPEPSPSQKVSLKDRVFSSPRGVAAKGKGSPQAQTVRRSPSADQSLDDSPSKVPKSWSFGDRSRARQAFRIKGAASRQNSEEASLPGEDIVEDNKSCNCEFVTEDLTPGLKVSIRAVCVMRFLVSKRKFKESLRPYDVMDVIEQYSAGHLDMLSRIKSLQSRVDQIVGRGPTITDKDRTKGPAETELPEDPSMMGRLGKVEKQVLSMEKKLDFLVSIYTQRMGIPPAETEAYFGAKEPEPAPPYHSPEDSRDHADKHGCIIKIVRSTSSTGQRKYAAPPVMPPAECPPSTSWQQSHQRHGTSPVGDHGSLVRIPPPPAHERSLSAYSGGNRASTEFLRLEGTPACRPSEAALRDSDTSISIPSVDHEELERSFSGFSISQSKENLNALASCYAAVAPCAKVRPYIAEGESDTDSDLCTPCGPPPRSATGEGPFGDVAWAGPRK
Numbers stand for hits; n = inactive; x = no result shown; ! = not active in a repeat.

SMILES	KCNQ2 inh	KCNQ2 pot	Kir21 conf inh	HEK293 Tl flux	others
COC(=O)C1=C(C(=O)OC)[C@@H]2N(C)c3ccc(OC)cc3[C@@]23C[C@@H](C(=O)OC)N(S(=O)(=O)c2ccc(OC)cc2)C3=N1	n	x	x	x
COc1nc(OC)nc(Oc2ccc(Cl)cc2[N+](=O)[O-])n1	n	x	x	x
Cc1ccc(Sc2ncccc2C(=O)NCC(c2ccc(F)cc2)N2CCOCC2)cc1C (centres undefined)	n	x	x	x
Cc1cc(NC(=O)c2ccccc2)ccc1NC(=O)Cc1ccccc1	n	n	x	x
CC1CCN(CCCOc2ccc(Br)cc2Cl)CC1	n	x	38%	n
CCn1c2ccccc2c2cc(NC(=O)CNCC3CCCO3)ccc21 (centres undefined)	n	n	48%	n
COc1ccc(CCN2CCC(Nc3nc4ccccc4n3Cc3ccc(F)cc3)CC2)cc1	n	x	n	n
Cc1ccc(S(=O)(=O)N(Cc2c(F)cccc2Cl)C(=O)N2CCN(C)CC2)cc1	n	x	x	x
C/C(=N\NC(=O)c1cc2ccccc2cc1O)c1ccc(C)o1	n	6.7	n	412%	CHO-K1 ctr=n;KCNQ1 sel pot=1.0;KCNQ2 pot conf=67;Kir2-1 sel=n;KCNQ2 W236L pot=n
Fc1ccc(N2CCN(Cc3c[nH]c4ccccc34)CC2)cc1	n	n	19.0%	n
CN(C(=O)CSc1ncnc2sc(-c3ccccc3)cc12)C1CCS(=O)(=O)C1 (centres undefined)	n	20	n	448%	CHO-K1 ctr=0.0;KCNQ1 sel pot=n;KCNQ2 pot conf=76;Kir2-1 sel=n;KCNQ2 W236L pot=n
COc1cccc(C(=O)Nc2ccncc2)c1OC	n	7.19	n	n	CHO-K1 ctr=n;KCNQ1 sel pot=n;KCNQ2 pot conf=n;Kir2-1 sel=n
CCOc1ccc(S(=O)(=O)N2CCOCC2)cc1NC(=O)CSCc1c(C)noc1C	n	x	x	x
CCOc1ccccc1NC(=O)Cn1c(=O)n(-c2ccc(OC)cc2OC)c(=O)c2c(C)c(C(=O)N(CC)CC)sc21	n	x	x	x
CCOC(=O)C(=Cc1cc(=O)c(OC)co1)C(=O)OCC	n	n	n	n
COc1ccc(C(CCNCc2ccc(OC(C)C)cc2)c2ccccc2OC)cc1 (centres undefined)	-6.54	n	29.0%	n
CCN(Cc1ccccc1)C(=O)COC(=O)c1cc(Cl)nc(Cl)c1	n	x	x	x
O=C(COC(=O)C1CCN(c2ccc(C(F)(F)F)cn2)CC1)Nc1ccc(Cl)cc1	n	n	x	x
CCN(CC)CCCCCC(=O)Nc1ccccc1C(=O)Nc1ccccc1	n	x	x	x
CCN1c2ccccc2-c2nc3ccccc3n2C1c1ccco1 (centres undefined)	n	x	n	n
Cc1nn(-c2ccccc2)c(Cl)c1/C=C1\SC(=S)NC1=O	n	13	n	412%	CHO-K1 ctr=n;KCNQ1 sel pot=n;KCNQ2 pot conf=215;Kir2-1 sel=n;KCNQ2 W236L pot=n
O=C(Nc1ccc(N2CCOCC2)cc1N1CCOCC1)c1ncoc1-c1cccc(F)c1	n	x	x	x
CSc1nc2c(c(=O)[nH]1)C(c1cccc(Cl)c1)CC(=O)N2 (centres undefined)	n	n	x	x
C/C(=N\NC(=O)c1nnn(-c2nonc2N)c1CN1CCCCCC1)c1ccc(Br)cc1	n	x	x	x
CC(=O)c1ccccc1N(C(=O)c1ccco1)C(C(=O)NC1CCCC1)c1ccc(C)cc1 (centres undefined)	n	n	x	x
SMILES	KCNQ2 inh	KCNQ2 pot	Kir21 conf inh	HEK293 Tl flux	others
Cc1ccc(C)c(NC(=O)c2ccc(S(=O)(=O)C(F)F)cc2)c1	n	x	x	x
COc1ccc(C)cc1NC(=O)C(=O)NNC(=O)c1ccco1	n	15	n	359%	CHO-K1 ctr=3.4;KCNQ1 sel pot=n;KCNQ2 pot conf=54;Kir2-1 sel=n;KCNQ2 W236L pot=n
CC1=NN(C(=O)COc2ccccc2)C(O)(c2ccccc2)C1 (centres undefined)	n	n	x	x
CCCS(=O)(=O)N1CCCC(c2nc(-c3cccc(OC)c3)no2)C1 (centres undefined)	n	x	x	x
CCc1ccc(OCCNC(=O)c2ccccc2SCc2ccccc2)cc1	n	x	x	x
COc1ccc(N2CCN(C(=O)c3oc4ccccc4c3C)CC2)cc1	n	x	x	x
O=C(CN1C(=O)COc2ccc(S(=O)(=O)N3CCCC3)cc21)NC1CC1	n	x	x	x
Cc1nc(=S)n(-c2ccccc2)[nH]1	n	x	x	x
COc1ccc(S(=O)(=O)N2CCCCCC2)cc1C(=O)Nc1ccccn1	n	n	x	x
CC(C)CN(Cc1c(O)ccc2ccccc12)CC(C)C	n	6.48	n	n	CHO-K1 ctr=n;KCNQ1 sel pot=n;KCNQ2 pot conf=n;Kir2-1 sel=n
O=C(COc1ccccc1Cl)NC1CC1	n	x	x	x
COc1ccc(N2CCN(CCCNC(=O)Cn3c(=O)c4cccn4c4ccccc43)CC2)cc1	n	x	x	x
COc1ccc(CCNC(=O)C(C)SCc2ccccc2)cc1 (centres undefined)	n	n	41.0%	n
CCC(C)(C)C1CCc2c(sc(NC(=O)c3ccccc3C(=O)O)c2C#N)C1 (centres undefined)	n	8.3	n	151%	CHO-K1 ctr=n;KCNQ1 sel pot=n;KCNQ2 pot conf=16;Kir2-1 sel=n;KCNQ2 W236L pot=n
CCOC(=O)c1c(CSc2ccsc2)n(C)c2cc(Br)c(O)c(CN(C)C)c12	n	x	60%	66%
CC(NC(=O)CN1C(=O)NC(C)(c2cccc3ccccc23)C1=O)c1ccccc1 (centres undefined)	n	n	x	x
CCOC(=O)c1ccc(S(=O)(=O)N2CC(=O)Nc3ccccc32)cc1	n	x	x	x
C=CCn1c(Cc2cccs2)nnc1SCC(=O)Nc1cc(OC)cc(OC)c1	n	x	x	x
COc1ccc(C)cc1S(=O)(=O)NCC(c1ccc2c(c1)OCO2)N1CCN(C)CC1 (centres undefined)	n	x	x	x
O=C1CN(S(=O)(=O)c2cccc(Cl)c2Cl)c2ccccc2N1	n	n	59%	n
O=S(=O)(Nc1cccc(CCc2ccccn2)c1)c1ccc(Cl)cc1	n	x	n	n
COc1ccc(S(=O)(=O)N(CC(=O)NCc2ccncc2)c2ccc(C)cc2)cc1Br	n	x	x	x
c1ccc(CNCCC(Cc2ccccc2)c2ccco2)cc1 (centres undefined)	n	x	17%	74%
